Assay results reported in ChEMBL document CHEMBL3988442, “University of Dundee, Small-Polar-MMV Screening Library” (2021).
About 13,000 (27%) of roughly 48,000 compounds showed an effect of 50% or more. Some of the results follow.

test system: Wolbachia pipientis; assay: Anti-Wolbachia Cell-Based Screen; assay type: functional; parameters: scale not given: in the data most compounds retested in dose-response had high values; details: 5 µM

SMILES | Percent Effect
COc1cc(CN2CCC3(CC(Nc4ccncn4)C3)C2)cc(OC)c1 (centres undefined) | 125.9%
CN(C)C(C(=O)N1CC(Oc2ccccc2F)C1)c1ccccc1F (centres undefined) | -4.147%
CNC(=O)c1cccc(NC(=O)NC(C)c2cc(C)oc2C)c1C (centres undefined) | -16.36%
Cc1cccc(C(=O)NCC(O)c2ccc(F)cc2F)c1 (centres undefined) | 14.48%
CCS(=O)(=O)c1ncc(CN(C)Cc2ccc(C)o2)n1CCOC | -4.34%
CC(=O)NCCCSC1CCN(c2ccccc2Cl)C1=O (centres undefined) | 1.299%
CCN(c1ccc(C(=O)NCc2cc[nH]n2)cc1)C(C)C | -0.1162%
Cc1ccc(CN2CC[C@@H]3O[C@@H](C(=O)N4CCN(C)CC4)C[C@@H]32)cc1.O=C(O)C(F)(F)F.O=C(O)C(F)(F)F | 117.4%
CCCn1ncc(C(=O)N(C)Cc2n[nH]c3c2CCC3)c1C | -0.7404%
O=C(c1cccc(S(=O)(=O)NCCc2cscn2)c1)N1CCOCC1 | -14.28%
CCc1nc(CN(C)C2CCN(CCS(C)(=O)=O)C2)no1 (centres undefined) | 2.202%
COC(=O)CCCn1ccnc1-c1ccc(OC)c(F)c1F | -8.612%
CC(=O)N1CCN(C(=O)c2cnc(OC(C)C)c(Cl)c2)CC1 | -40.95%
c1c[nH]c(-c2cn(CCSc3cnn[nH]3)nn2)n1 | -6.5%
Cc1cc(-c2cnc(N3CCCC(C)C3)nc2-c2cccnc2C)on1.Cl (centres undefined) | -3.482%
CCNc1cc2c(nn1)CCN(C(=O)c1ccc(-n3cccn3)nc1)C2 | 97.41%
COc1cccc(-c2n[nH]cc2-c2nc(CC3CCN(C)CC3)no2)c1 | -18.5%
COc1cc(CN2CC[C@@H](N3CCCCCC3)[C@H](O)C2)cc(Cl)c1OC | 100.3%
O=C(NCc1ccccc1)NCC(O)c1cccc(F)c1 (centres undefined) | 95.34%
COc1cccc(-c2n[nH]cc2CNCC2CCS(=O)(=O)C2)c1 (centres undefined) | 9.215%
O=C1C(Nc2ccc3nccnc3n2)CCN1c1ccccc1 (centres undefined) | 8.259%
Cc1cccnc1CN1CCN(C(=O)CCn2ccccc2=O)CC1 | -35.18%
O=C(Cc1ccccc1)N1CCC2(CC1)CC(Nc1cnccn1)CO2 (centres undefined) | 117.3%

SMILES | Percent Effect
NCCCn1nc(C(F)(F)F)c2c1CCC2 | 77.67%
COCCN1CCC2(C1)c1ccccc1S(=O)(=O)N2C.O=C(O)C(F)(F)F (centres undefined) | 90.85%
Cc1nc(CN2CC(=O)N(C)c3ccccc3C2=O)no1 | 7.895%
CC(C)c1nc(C(=O)NCCn2ccnc2)nn1-c1cccc(F)c1 | 0.4969%
CCc1[nH]ncc1C(=O)N1CCN(c2nc(C)cc(OC)n2)CC1 | -4.996%
CC(C)(C)c1n[nH]c(C2CN(C(=O)Cn3ccccc3=O)CCO2)n1 (centres undefined) | 103.2%
Cc1cc(C(=O)N2CCCC(c3nccn3Cc3ccncc3)C2)no1 (centres undefined) | 10.63%
Cc1cc(NC(=O)NCCc2cscn2)nn1C | -10.8%
CS(=O)(=O)N1CC(=O)N(CCCc2ccccc2)CC(O)C1 (centres undefined) | 96.22%
COCC(C)NCc1nc(-c2ccc(C)cc2)c(-c2ccccn2)[nH]1 (centres undefined) | 22.14%
CCS(=O)(=O)N1C[C@@H]2CN(Cc3cccs3)CCO[C@@H]2C1.O=C(O)C(F)(F)F | 3.582%
CCN1CCn2c(C)cnc2C12CCN(C(=O)Cc1ccccc1)CC2.O=C(O)C(F)(F)F.O=C(O)C(F)(F)F | 97.89%
Cc1cc(N[C@H](CO)c2ccccc2)n2nc(C)cc2n1 | 1.495%
CCNC(=O)[C@@H]1C[C@H](N)CN1Cc1ccc2cccc(Cl)c2n1 | 33.76%
CCCN(CC(=O)NC)C(=O)c1ccc(-c2ccsc2)nc1C | -3.974%
COC(=O)C(C)N(Cc1cc(=O)n(C)c(=O)n1C)C1CC1 (centres undefined) | 5.049%
Cc1nc(CN2CCCN(CC(=O)Nc3ccncc3)CC2)no1 | -12.37%
Cc1ccc(N2CCCC(N(C)Cc3c(C)noc3C)C2)nn1 (centres undefined) | -3.849%
COCCc1noc(CNC(=O)C2CC(=O)N(C(C)(C)C)C2)n1 (centres undefined) | -10.49%
CCn1ccnc1CN(C)C1CCCN(CCCc2ccccc2)C1 (centres undefined) | 28.9%
CN(Cc1cc2n(n1)CCN(C(=O)c1cccnc1)C2)Cc1nccs1 | 89.98%
CCCn1nc2c(cc1=O)CN(Cc1cc(C)on1)CC2 | -1.057%
CC(SCCC(=O)NC(N)=O)c1ccc(F)cc1F (centres undefined) | -2.178%

SMILES | Percent Effect
CCn1ccnc1CN1CCCN(C(=O)c2cc(Cl)c[nH]2)CC1 | -1.253%
O=C(O)C(F)(F)F.c1coc(CN2CCO[C@H]3[C@H](OCC4CC4)CC[C@@H]32)c1 | 120.5%
c1ccc(-c2ncn(CCCN3CCOCC3)c2-c2ccncc2)cc1 | -9.931%
Cc1noc(C)c1-c1n[nH]c2c1CN(S(=O)(=O)c1ccsc1)CC2 | 10.76%
CCCc1nnc(C(=O)N(C)Cc2ccc(OC)cc2)o1 | 16.32%
O=C(C1CCOC1)N1C[C@H]2CN(Cc3cccc(F)c3)C(=O)[C@H]2C1 (some centres undefined) | 101.2%
O=C(C1CC(=O)N(c2ccccc2Br)C1)N1CCN(CC(F)(F)F)CC1 (centres undefined) | 5.588%
O=C(Cc1ccsc1)NCCc1ccoc1 | -2.885%
Cc1ccc(-c2n[nH]cc2CN(Cc2nccn2C)C(C)C)cc1C | -8.138%
CCN(CC)S(=O)(=O)N(CC)Cc1ccc2c(c1)OCCO2 | 92.18%
Cc1cccc(-c2c[nH]c(C3CCCN3C(=O)Cn3cc(C)cn3)n2)c1 (centres undefined) | -5.472%
CCC(CNC(=O)CNC(C)=O)Oc1cccc(F)c1 (centres undefined) | -13.27%
Cn1nc(C(C)(C)C)cc1NC(=O)Cn1ccccc1=O | 13.92%
CCN1CCOC(CNCc2ccc(OC)c(F)c2)C1 (centres undefined) | -3.361%
CC(C)Oc1ccccc1OCCN1C(=O)CCNC1=O | 102.7%
CN(C)C(=O)c1cccc(C[S+]([O-])CC(=O)NC2CCCC2)c1 (centres undefined) | 8.2%
CCNC(=O)Nc1ccc2c(ccn2CC(=O)N(CC)CC)c1 | -5.513%
O=C(CC1CCCC1)N1CC[C@H]2[C@H]1CCN2c1nncs1.O=C(O)C(F)(F)F | 10.49%
Cc1nnsc1C(=O)N1CCCC(n2nnc3cc(F)ccc32)C1 (centres undefined) | 86.87%
CN(Cc1ccsc1)C(=O)c1ccc(S(=O)(=O)NC(C)(C)C)cc1 | 98.59%
O=C1CCC(c2ccccc2)(c2ccccc2)CN1CCO | -6.27%
CC(=O)NCCCOc1c(C)cccc1Cl | -7.084%
COCC(c1cccc(C(F)(F)F)c1)N(C)C(=O)c1ccncc1 (centres undefined) | -9.987%
